# Assay results published in PubChem BioAssay AID2018 (Sanford-Burnham Center for Chemical Genomics, 2009).
# The whole screen tested about 1,200 compounds, of which about 600 (50%) were called active. Rule as the data show it: active = inhibition above about 42%; inactive = the rest. The set was probably picked from earlier hits. Some of the results follow. Potency and affinity values are given separately.
# Molecular target: SUMO-conjugating enzyme UBC9 (Homo sapiens) (UniProt P63279)
# Assay: blockers of UBC9-mediated SUMO conjugation – biochemical, AlphaScreen, SUMOylation inhibitor project, confirmation (AID 2018)
# Details: AlphaScreen in vitro SUMOylation assay; at 35 µM; stronger effect = higher value
# Sequence of SUMO-conjugating enzyme UBC9 (Homo sapiens) (P63279 whole entry, looked up): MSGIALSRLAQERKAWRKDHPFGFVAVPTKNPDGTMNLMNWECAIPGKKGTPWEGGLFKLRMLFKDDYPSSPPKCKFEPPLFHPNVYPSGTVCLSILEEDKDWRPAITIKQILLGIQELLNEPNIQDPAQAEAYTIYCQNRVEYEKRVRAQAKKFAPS
row,Compound,inhibition
1,C=CCN1C(=O)N(CC=C)c2cccc3cccc1c23,-10.4% (inactive)
2,Cc1c2c(=O)n(-c3nc4ccccc4s3)nc-2cc(O)n1Cc1ccccc1,20.5% (inactive)
3,O=c1cc(-c2ccc(F)cc2)[nH][nH]1,24.9% (inactive)
4,Nc1ccc2nn(-c3ccccc3)nc2c1,68.1% (active)
5,COc1ccc(Br)cc1C1CC(=O)N2CN(Cc3ccccc3)CSC2=C1C#N (stereo not given),29.1% (inactive)
6,Cc1[nH][nH]c(=O)c1C(c1ccc(-c2ccc(Cl)c(C(=O)O)c2)o1)c1c(C)[nH][nH]c1=O,73.1% (active)
7,CN(C)c1ccc(/C=N/Nc2cc(N3CCOCC3)nc(N3CCOCC3)n2)cc1,39.5% (inactive)
8,COc1ccc(C(=O)Nc2nc3c(s2)Cc2cc(OC)ccc2-3)cc1,59.7% (active)
9,O=C(CC1Nc2cccc3cccc(c23)NC1=O)Nc1ccccc1 (stereo not given),30.7% (inactive)
10,Cc1cccc(/C=N/NC(=O)C(C)Nc2cccc3ccccc23)n1 (stereo not given),-0.7% (inactive)
11,CCN(c1ccccc1)S(=O)(=O)c1ccc(Cl)c(NC(=O)COC(=O)c2cc(O)c3ccccc3c2O)c1,73% (active)
12,O=C1C(=O)c2ccccc2C(O)=C1CCCCl,102% (active)
13,CC1(C)Nc2ccc(O)cc2-c2c1ssc2=S,59.8% (active)
14,O=C(N/N=C/c1ccc(-c2ccc(Cl)c(C(=O)O)c2)o1)c1cc2c(ccc3ccccc32)o1,102% (active)
15,COc1cc([N+](=O)[O-])cc(/C=N/NC(=O)C(C)Nc2cccc3ccccc23)c1O (stereo not given),-212% (inactive)
16,COC(=O)c1c(C)oc(C)c1S(=O)(=O)NC(C)(C)C,15% (inactive)
17,c1ccc2c3c(cc(N4CCOCC4)c2c1)OC1(N2CCOCC2)CCCCC1O3 (stereo not given),92% (active)
18,Cc1cc2c(NC(=O)Nc3ccccc3)cccc2nn1,26.1% (inactive)
19,CCN(CC)S(=O)(=O)c1ccc(C)c(NC(=O)CSc2ncc(C(F)(F)F)cc2Cl)c1,11.7% (inactive)
20,O=C(Cn1nnc2ccccc21)NCc1ccccc1,4.8% (inactive)
21,CC(C)CC(=O)Nc1ccc(C(=O)Cn2nc(C(=O)O)c3ccccc3c2=O)cc1,36% (inactive)
22,CC(=O)c1cccc(NC(=S)Nc2cccc3ccccc23)c1,-7.4% (inactive)
23,CN(C)c1cccc2c(S(=O)(=O)Nc3ccccn3)cccc12,69.7% (active)
24,O=c1oc2cc(O)ccc2cc1-c1ccc(F)cc1,15.5% (inactive)
25,O=C1CC(CC(=O)N/N=C/c2ccccc2[N+](=O)[O-])=NN1,26.8% (inactive)
26,Cc1c(C(=O)O)c(C(=O)O)nc2ccc(N3CCOCC3)cc12,-17.6% (inactive)
27,Nc1c(C(=O)NCc2ccco2)c2nc3ccccc3nc2n1CCc1ccccc1F,2.7% (inactive)
28,Cc1ccc(NC(=O)Nc2ccno2)cc1,-5.1% (inactive)
29,CC(=O)C1=C(O)C=C(c2ccco2)CC1c1ccco1 (stereo not given),28.1% (inactive)
30,Nc1ccc(N(CCO)CCO)cc1,38.6% (inactive)
